# In PubChem BioAssay (NCI):
# This is part of a sample that, as a whole, favours compounds with a hit. Of some 83,000 tested, about 20% had one in any assay.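 Compound tested at a single concentration for 48 hours in 96-well plates; a percent growth value below 10 was scored as active.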 Calls of active or inactive are those of the source.
# System: RXF 393 renal
# Experiment: NCI-60 one-dose screen, 48 h (100 = growth as untreated, 0 = no growth, -100 = all killed)
# Conditions: 10 µM unless noted
row,SMILES,growth
1,CCN(CC)S(=O)(=O)c1ccc2[nH]c(=O)cc(C(=O)Nc3ccc(OC)cc3OC)c2c1,9.24% (active)
2,COc1ccc(/C=C/C(=O)OCC(=O)NNC(=O)c2ccccc2)cc1OC,97.1% (inactive)
3,COc1ncc(-c2ccc3ncnc(Nc4cccc(Cl)c4)c3c2)cc1N(S(C)(=O)=O)S(C)(=O)=O,68.8% (inactive)
4,Cc1c(C(=O)NCc2ccccc2)[n+](=O)c2cc(F)ccc2n1[O-],33.1% (inactive)
5,COc1cc(Br)c(OC)cc1Br,116% (inactive)
6,CN1CCN(CCCOc2ccc3nc(Nc4ccc(C(F)(F)F)c(Cl)c4)ccc3c2)CC1,6.61% (active)
7,CC(=O)c1cc(C(=O)c2ccc3c(c2)Sc2ccccc2N3)c2cc(C)ccn12,49.3% (inactive)
8,Cc1cc(C(=O)O)c(N)c(C)n1,121% (inactive)
9,c1ccc2c(c1)Oc1ccccc1C2C1c2ccccc2Oc2ccccc21,94.2% (inactive)
10,CC/C=C\C[C@H](O)C/C=C1/C(=O)C(Cl)=C[C@@H]1C/C=C\CCCC(=O)O,64.2% (inactive)
11,O=C(Nc1ccc(I)cc1)c1cc([N+](=O)[O-])ccc1O,7.47% (active)
12,O=C(CSc1nc(-c2ccc(Cl)cc2)cn1-c1ccc(Cl)cc1)c1ccc(Br)cc1,67.9% (inactive)
13,N#CC1=C(N)n2nc(-c3ccncc3)nc2NC1c1cccc2ccccc12 (stereo not drawn),87.4% (inactive)
14,Cc1ccc2nc(-c3c(CCCO)noc3N)[nH]c(=O)c2c1,153% (inactive)
15,COc1ccc(/C(=N\O)c2cc(OC)c(OC)c(OC)c2)c(OC)c1N,16.8% (inactive)
16,CCOc1ccc(/C=C/C=N/NC(N)=S)cc1,-0.439% (active)
17,C=C1C(=O)O[C@H]2[C@H]1CC/C(COC(=O)NCCc1cccc(OC)c1)=C\CC[C@@]1(C)O[C@@H]21,-2.81% (active)
18,Cc1c(C2=NNC(c3ccc4c(c3)OCO4)C2)[n+]([O-])c2ccccc2[n+]1[O-] (stereo not drawn),96.4% (inactive)
19,O=S(=O)(NCCCNc1cc(-c2cn(-c3ccccc3)nc2-c2cccc(O)c2)ccn1)c1ccc(Br)cc1,2.04% (active)

row,SMILES,growth
1,COc1cccc2nc(Nc3ccc(NC(=O)c4ccc5ncccc5c4)cc3)ccc12,30% (inactive)
2,COc1ncc(-c2ccc3ncnc(Nc4cccc(Cl)c4)c3c2)cc1NS(=O)(=O)CCN1CCOCC1,-30.7% (active)
3,O=C(OCCCCOC(=O)n1cnc2ccccc21)n1cnc2ccccc21,107% (inactive)
4,Cc1cc(C)c2c(=O)[nH]c(SCC(=O)Nc3cccc(S(=O)(=O)N(C)C)c3)nc2n1,58.4% (inactive)
5,Cc1ccc(S(=O)(=O)OCC(=O)Nc2ccc(C(=O)O)c(O)c2)cc1,63.1% (inactive)
6,CN(C)c1nc(N)c(N=O)c(N)n1,118% (inactive)
7,Cc1nc2scc(-c3ccccc3)n2c(=O)c1CCO,106% (inactive)
8,Cc1ccc2c(c1)C(C)Cc1c(ncnc1-n1cnc3ccccc31)N2C (stereo not drawn),21.5% (inactive)
9,O=S(=O)(NCCNc1cc(-c2cn(-c3ccccc3)nc2-c2ccccc2)ccn1)c1cccc2ccccc12,55.3% (inactive)
10,CCCCCCOc1ccc(C2(Cl)c3ccccc3N(C)c3ccccc32)cc1,57% (inactive)
11,CN(C)C1CCC(NC2=CC(=O)C=CC2=O)CC1 (stereo not drawn),118% (inactive)
12,CC(=O)N1Cc2ccccc2C(C)Cc2cc(Cl)ccc21 (stereo not drawn),124% (inactive)
13,NC(N)=NC(N)=Nc1ccccc1-c1ccccc1,112% (inactive)
14,Cc1oc2ncnc(Nc3ccccc3)c2c1C(=O)NCCO,104% (inactive)
15,Cc1cc(NC(=O)COC(=O)c2sc3cc(F)ccc3c2Cl)no1,32.6% (inactive)
16,CC1(C)OC2COC3(C(=O)O)OC(C)(C)OC3C2O1 (stereo not drawn),111% (inactive)
17,C/C(=C\c1csc(C)n1)[C@@H]1C[C@@H]2O[C@]2(C)CCC[C@H](C)[C@H](O)[C@@H](C)C(=O)C(C)(C)[C@@H](O)CC(=O)N1,-83.3% (active)
18,COc1cc2c(cc1OCCCCn1c(-c3cc(=O)c4ccccc4o3)nc3ccccc31)N=C[C@@H]1CCCN1C2=O,51.3% (inactive)
19,COc1cc(-c2csc(NC(=O)c3cc(C(F)(F)F)cc(C(F)(F)F)c3)n2)cc(OC)c1OC,56.7% (inactive)
